Assay outcomes: PubChem, National Center for Advancing Translational Sciences (NCATS)
D3 antag = blocks the human D3 dopamine receptor. hit rate 2.5% among 360,000. max response, negative = inhibition, %. D3R cells, DiscoveRx beta-arrestin luminescence, antagonist mode; hits give low values; in the data active = max response below about -50%; inconclusive = no clear call, values can overlap the other calls; note: % is set by controls: 0 for no effect and ±100 for the full control effect
Target sequence (P35462 whole entry, looked up): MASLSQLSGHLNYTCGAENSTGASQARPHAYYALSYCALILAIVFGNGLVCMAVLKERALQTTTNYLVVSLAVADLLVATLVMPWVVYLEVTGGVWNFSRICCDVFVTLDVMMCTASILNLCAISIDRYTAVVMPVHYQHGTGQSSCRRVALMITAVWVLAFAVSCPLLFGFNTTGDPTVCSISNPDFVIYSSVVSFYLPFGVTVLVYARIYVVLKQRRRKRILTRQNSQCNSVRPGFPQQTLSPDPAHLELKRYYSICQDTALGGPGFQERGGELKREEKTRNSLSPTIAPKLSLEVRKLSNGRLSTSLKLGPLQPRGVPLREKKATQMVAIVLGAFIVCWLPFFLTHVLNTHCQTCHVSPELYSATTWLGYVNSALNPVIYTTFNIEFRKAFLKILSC
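Cells expressing the human receptor were seeded at 1500 cells/well, incubated overnight at 37 degrees C in 5% CO2, then exposed to library compounds with dopamine controls for 90 minutes at 37 degrees C before luminescent detection.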
DRD3 agonist = agonists of human D3 dopamine receptor. hit rate 0.58% among 410,000. max activation, %. D3R DiscoveRx beta-arrestin cells, luminescence, 90 min; in the data active = max activation above about 30%; note: 0% is about no effect
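Agonist mode: compounds and dopamine controls were applied to plated cells for 90 min at 37 degrees C after an overnight attachment at 1500 cells/well. Luminescent read-out followed 30 - 60 minutes at room temperature with DiscoveRx detection reagent.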
ClpP mod = qHTS Assay for Activators of ClpP | purified B. subtilis ClpP, FRET peptide cleavage, 20 min | Potency, µM (series often up to 57.5 µM), for the others: at the highest dose activity change, negative = active | hit rate 1.9% among 340,000 | AID 651965, 2013; active = well fitted falling curve with a large enough effect; inconclusive = small, poorly fitted or top-dose-only effect; inactive = no such curve, though single readings can be large or run the other way; note: potency is the fitted concentration of half-maximal effect; the source files actives as falling curves though it sought activators and does not explain the sign; nearly all actives have a fitted effect of over 65% in size
Target sequence (P80244 whole entry, looked up): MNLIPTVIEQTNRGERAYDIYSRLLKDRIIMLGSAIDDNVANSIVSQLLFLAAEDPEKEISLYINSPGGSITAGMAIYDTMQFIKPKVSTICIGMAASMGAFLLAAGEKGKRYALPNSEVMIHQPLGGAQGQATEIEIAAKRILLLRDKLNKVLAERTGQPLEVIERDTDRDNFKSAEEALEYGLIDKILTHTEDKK
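FRET quenching reversal measured ClpP activation: 10 microg/mL B. subtilis ClpP at pH 8 with the FRET-FV decapeptide, read at 430 nm after 320 nm excitation. The 20-min minus 0-min signal was scaled between DMSO/no-enzyme wells and ADEP (5.8 microM final).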
DT40 TDP1 no CPT = qHTS for Inhibitors of human tyrosyl-DNA phosphodiesterase 1 (TDP1): qHTS in cells in absence of CPT | DT40 Tdp1-/- hTDP1 cells, no CPT, ATP luminescence, 48 h | Potency, µM (titrated, usually from 46.2 µM), inactives show at the top dose activity change, negative = growth inhibition, actives largely listed as inhibitors | hit rate 15% among 420,000 | AID 686978, 2013; note: potency is the fitted concentration of half-maximal effect; % is set by controls: 0 for no effect and ±100 for the full control effect; nearly all actives have a fitted effect of over 55% in size
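Chicken DT40 Tdp1-/- cells stably complemented with human TDP1 were seeded at 400 cells/well with DMSO in place of 20 nM camptothecin. After compound pinning, cells grew at least 48 hr at 37 °C; viability read by CellTiter-Glo luminescence.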
IL-1B inflam inh = inhibitors of inflammasome signaling (IL-1 beta secretion) | hit rate 4.7% among 360,000 | AID 743279 | THP-1 LPS/ATP IL-1B secretion, AlphaLISA, 16 h; hits give low values | activity change, % at 57.5 µM; in the data active = activity change below about -50%; inconclusive = mostly about -30% to -49%; note: % is set by controls: 0 for no effect and ±100 for the full control effect
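Secreted IL-1B measured by AlphaLISA bead assay after 16 h compound exposure of THP-1 cells; compounds (final up to 57.5 uM) added 1 h before LPS (250 ng/mL) and ATP (1.25 mM) stimulation; lower signal means less secretion.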
DT40 TDP1 CPT = growth inhibition of DT40 Tdp1-/-;hTDP1 cells with camptothecin (screen for TDP1 inhibitors) | chicken DT40 Tdp1-/-;hTDP1 cells + 20 nM CPT, ATP luminescence, 48 h | Potency, µM (series often up to 46.2 µM), without a hit: top-dose activity change, negative = growth inhibition, actives largely listed as inhibitors | hit rate 12% among 420,000 | AID 686979; note: potency is the fitted concentration of half-maximal effect; % is set by controls: 0 for no effect and ±100 for the full control effect; nearly all actives have a fitted effect of over 55% in size
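Cell growth measured by CellTiter-Glo luminescence after a minimum 48 h, 37 C compound exposure with 20 nM CPT in Tdp1-knockout DT40 cells stably expressing hTDP1, seeded 400/well; qHTS titration format.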
Starred values were filed as active, the others as inactive. An excerpt weighted towards active compounds, which were near 21% of everything screened. Unless noted, calls come from the whole dose curve; as a rule, active = well fitted inhibition curve with a large enough effect; inconclusive = small, poorly fitted or top-dose-only effect; inactive = flat fitted curve, though single readings scatter.

Cc1ccc(-c2cc(C(=O)Oc3ccccc3)c3cc(C)ccc3n2)cc1 was read as DRD3 agonist 7, ClpP mod 2%, DT40 TDP1 no CPT -8% and DT40 TDP1 CPT 7%.
Screening O=C1C(SC(F)(F)C(F)F)=C(C(F)(F)F)OC2C3C=CC(C3)C12 (configuration not stated) returned D3 antag 13, DRD3 agonist 1, ClpP mod 16µM*, DT40 TDP1 no CPT inconclusive, IL-1B inflam inh 14 and DT40 TDP1 CPT -12%.
COCCNC(=O)c1cc2c(c(-c3cccc(-c4cc5ccccc5o4)c3)n1)[C@H](CCO)N(S(=O)C(C)(C)C)C2 (some centres not stated) was read as D3 antag 52, DRD3 agonist 3, ClpP mod -25%, DT40 TDP1 no CPT 23µM*, IL-1B inflam inh -8 and DT40 TDP1 CPT inconclusive.
`O=C(c1cnc2n(c1=O)CCS2)N1CCN(c2ccc(Cl)c(Cl)c2)CC1` gave D3 antag 3, DRD3 agonist 1, ClpP mod 0%, DT40 TDP1 no CPT inconclusive, IL-1B inflam inh -2 and DT40 TDP1 CPT inconclusive.
NCCCC(N)CC(=O)NCC1NC(=O)C(CO)NC(=O)C(N)CNC(=O)C(C2CCN=C(N)N2)NC(=O)/C(=C\NC(N)=O)NC1=O (configuration not stated) was read as DT40 TDP1 no CPT 0% and DT40 TDP1 CPT -27%.
`O=[N+]([O-])c1ccc(/C=N\NS(=O)(=O)c2ccc(F)cc2)o1` gave D3 antag -27, DRD3 agonist -7, ClpP mod -4%, DT40 TDP1 no CPT inconclusive, IL-1B inflam inh -29 and DT40 TDP1 CPT 15µM*.
Screening COc1ccc(Cc2c(-c3ccccc3)nc3ccc(Br)cn23)c(C)c1 returned D3 antag inconclusive, DRD3 agonist -5, ClpP mod -2%, DT40 TDP1 no CPT 21µM*, IL-1B inflam inh 28 and DT40 TDP1 CPT 21µM*.
For COc1cc2c(NC3CCN(C)CC3)nc(N3CCCN(C)CC3)nc2cc1OCCCCCC(N)=O the results were ClpP mod 4%, DT40 TDP1 no CPT inconclusive and DT40 TDP1 CPT 7%.
Screening COc1ccc(Cc2c(-c3ccc(OC)c(OC)c3)nc3c(C)cc(Br)cn23)c(C)c1 returned D3 antag 4, DRD3 agonist 6, ClpP mod 1%, DT40 TDP1 no CPT 1.5µM*, IL-1B inflam inh -15 and DT40 TDP1 CPT 1.2µM*.
COc1ccc(S(=O)(=O)N2CCN(C(=O)COc3ccc4c(C)cc(=O)oc4c3)CC2)cc1 was read as D3 antag 3, DRD3 agonist 1, ClpP mod 22µM*, DT40 TDP1 no CPT inconclusive, IL-1B inflam inh 0 and DT40 TDP1 CPT inconclusive.
`CN1CCN(C(=O)c2cc3c(c(-c4cccc(-c5cc6ccccc6o5)c4)n2)[C@@H](CCO)N(S(=O)C(C)(C)C)C3)CC1` (some centres not stated) gave D3 antag -20, DRD3 agonist -2, ClpP mod -3%, DT40 TDP1 no CPT inconclusive, IL-1B inflam inh -21 and DT40 TDP1 CPT inconclusive.
For CCOc1cc(C(=S)N2CCOCC2)ccc1OS(=O)(=O)c1ccccc1 the results were D3 antag -8, DRD3 agonist 3, ClpP mod 1%, DT40 TDP1 no CPT inconclusive, IL-1B inflam inh -24 and DT40 TDP1 CPT inconclusive.
For Cc1ccccc1CNCCCSc1nnnn1-c1ccccc1 the results were DRD3 agonist -25, ClpP mod 1%, DT40 TDP1 no CPT -27% and DT40 TDP1 CPT -23%.
CNC(=O)c1ccc(Nc2nnc(-c3ccc(O)cc3)c3ccccc23)cc1 was read as D3 antag -6, DRD3 agonist -5, ClpP mod -7%, DT40 TDP1 no CPT inconclusive, IL-1B inflam inh -8 and DT40 TDP1 CPT -22%.
Screening CCc1nnc(NC(=O)CN2CCN(Cc3cccc(Cl)c3)CC2)s1 returned D3 antag -52*, DRD3 agonist -15, ClpP mod -9%, DT40 TDP1 no CPT -24%, IL-1B inflam inh 30 and DT40 TDP1 CPT 4%.
Screening COc1cccc(CC2(CO)CCN(Cc3ccc4cccc(F)c4n3)CC2)c1 returned D3 antag -82*, DRD3 agonist -17, DT40 TDP1 no CPT inconclusive, IL-1B inflam inh -71* and DT40 TDP1 CPT -19%.
`CCc1nc2ccc(C(=O)Nc3ccc(OC)c(OC)c3)cn2c1N(C)Cc1cccs1` gave D3 antag 46, DRD3 agonist 9, ClpP mod -1%, DT40 TDP1 no CPT inconclusive, IL-1B inflam inh -18 and DT40 TDP1 CPT inconclusive.
`COc1ccccc1C1CCN(Cc2ccc(Cl)c(Cl)c2)CC1` gave D3 antag -79*, DRD3 agonist -49, ClpP mod -1%, DT40 TDP1 no CPT inconclusive, IL-1B inflam inh 36 and DT40 TDP1 CPT inconclusive.
Screening CCc1cccc(C)c1NC(=S)N(CCN(C)C)C(C)c1ccco1 (configuration not stated) returned D3 antag 17, DRD3 agonist 5, ClpP mod 0%, DT40 TDP1 no CPT inconclusive, IL-1B inflam inh -11 and DT40 TDP1 CPT 18µM*.
Screening OC(CN1CCN(c2ccccc2)CC1)c1ccc2c(c1)CCN2 (configuration not stated) returned D3 antag -28, DRD3 agonist 44*, ClpP mod -2%, DT40 TDP1 no CPT -1%, IL-1B inflam inh 6 and DT40 TDP1 CPT -16%.
CN(CC(=O)Nc1sc2c(c1C#N)CCCCC2)Cc1nc2ccccc2c(=O)[nH]1 was read as D3 antag 1, DRD3 agonist 7, ClpP mod -1%, DT40 TDP1 no CPT 18µM*, IL-1B inflam inh -6 and DT40 TDP1 CPT inconclusive.
Cc1ccc(CSCc2nnc(SCC(=O)N3CCN(c4ccccc4)CC3)n2C)cc1 was read as D3 antag -7, DRD3 agonist -1, ClpP mod -2%, DT40 TDP1 no CPT 16µM*, IL-1B inflam inh inconclusive and DT40 TDP1 CPT inconclusive.
COc1ccccc1NC(=O)Cn1nnc(-c2ccccc2NC(=O)c2cccs2)n1 was read as D3 antag 10, DRD3 agonist 12, ClpP mod 131%, DT40 TDP1 no CPT 21µM*, IL-1B inflam inh -16 and DT40 TDP1 CPT inconclusive.
